# In all, about 52,000 compounds went through this assay and about 4,300 (8.3%) were called active. No stated cut-off is given here; in the data, active means survival mostly below about 52% (no sharp cut-off); inactive means mostly above about 56%. The list comes from a sample in which actives are over-represented; it also holds similar structures and randomly drawn compounds.
# Tested on: DeltatarO mutant
# Assay: S. aureus survival, RN4220 and DeltatarO strains – OD600, teichoic acid synthesis inhibitors, primary screen (AID 463173)
# Settings: S. aureus RN4220 wild type/DeltatarO growth, OD600, 18 h, active compounds read low, screened at 18.75 µg/mL (by protocol)
row,SMILES,survival
1,COc1ccc(-c2cc(C(=O)Oc3ccc(C)cc3)c3cc(C)ccc3n2)cc1,22% (active)
2,Cc1ccc(S(=O)(=O)N2C(=O)CCC2C(=O)NCc2ccco2)cc1 (stereo unspecified),77% (inactive)
3,COc1cc(OC)cc(C(=O)Nc2cccc(-c3cn4ccsc4n3)c2)c1,6% (active)
4,CCOC(=O)c1cc2c(=O)n3ccccc3nc2n(Cc2ccco2)c1=NC(=O)c1ccccc1OC,28% (active)
5,Cc1ccccc1NC(=O)c1cc2c(-c3ccccc3)nn(-c3ccccc3)c2s1,57% (inactive)
6,COc1cccc(-c2nc(S(=O)(=O)c3ccccc3)c(N3CCC(C)CC3)o2)c1,50% (inactive)
7,Cc1nn(-c2ccccc2)c2sc(C(=O)N/N=C/c3ccccc3)cc12,110% (inactive)
8,Cc1ccc(CO)cc1Nc1ncnc2onc(-c3ccc(F)cc3)c12,46% (active)
9,O=C(O)CCSc1nnnn1-c1ccccc1,73% (inactive)
10,CCc1cccc(-n2nnc(-c3nsc(NC(=O)c4ccc(C)cc4)n3)c2C)c1,54% (inactive)
11,CCOc1ccccc1-c1nc(SCC(=O)c2ccc(OC)c(Br)c2)n[nH]1,53% (inactive)
12,COc1ccc(-c2noc(COc3cc(C)ccc3C)n2)cc1OC,-5% (active)
13,COc1cccc(CNC(=O)CCC(=O)N2CC3CCCN3c3ccccc32)c1 (stereo unspecified),66% (inactive)
14,Cc1cc2nc(-c3ccc(OCc4ccccc4C)cc3)cc(C(F)(F)F)n2n1,13% (active)
15,CC(=O)Nc1ccc(NC(=O)c2nc(S(=O)(=O)Cc3ccc(F)cc3)ncc2Cl)cc1,32% (active)
16,CC(C)(C)c1ccc(C2Sc3ccccc3NC3=C2C(=O)c2ccccc23)cc1 (stereo unspecified),98% (inactive)
17,CCCN(Cc1cccs1)C(=O)Nc1ccc(F)c(Cl)c1,58% (inactive)
18,CCOC(=O)CSc1nc(-c2ccc(OCC)cc2)cc(C(F)(F)F)c1C#N,67% (inactive)
19,CC(C)NC(=O)CCn1c(SCc2c(F)cccc2Cl)nc2c(sc3ccccc32)c1=O,67% (inactive)

row,SMILES,survival
1,CCCCNC(=O)C1CCN(S(=O)(=O)c2cc(Br)cc3c2N(C(=O)CC)CC3)CC1,90% (inactive)
2,COc1ccc(CCNc2ncnc3c2cnn3-c2ccc(C)cc2)cc1,81% (inactive)
3,Cc1ccc(C)c(N2CCN(S(=O)(=O)c3ccc4c(c3)CC(=O)N4C)CC2)c1,125% (inactive)
4,CCc1cccc(NC(=O)c2cnc(SC)nc2-c2ccccc2)c1,84% (inactive)
5,CCN(C(=O)CSc1ncc(S(=O)(=O)c2ccc(C)c(Cl)c2)c(=O)[nH]1)c1cccc(C)c1,99% (inactive)
6,Cc1cccc(CSc2nc(=O)c3c(n2C)NC(=O)CC3c2cccc(O)c2)c1 (stereo unspecified),46% (inactive)
7,CC(C)OCCCNC(=O)c1ccc(-n2c(-c3ccccc3)cc3c2CCCC3)cc1,75% (inactive)
8,O=S(=O)(c1ccc2nc(Nc3ccc(Br)cc3F)ccc2c1)N1CCCC1,117% (inactive)
9,O=C(c1ccc(Cl)cc1)N1CCC(c2ccncc2)CC1,87% (inactive)
10,COc1cc(CN2CCN(S(=O)(=O)c3ccccc3)CC2)cc(OC)c1O,57% (inactive)
11,CC(=O)c1cccc(NC(=O)C2CCN(c3ncnc4c3nc3n4CCCCC3)CC2)c1,84% (inactive)
12,COc1ccc2oc(=O)cc(CN3CCN(C(=O)c4ccccc4Br)CC3)c2c1,44% (active)
13,CC(C)(C)C1CCc2c(sc(NC(=O)CCC(=O)O)c2C(=O)Nc2ccccc2C(F)(F)F)C1 (stereo unspecified),-6% (active)
14,Cc1cc(C)cc(-n2cnc3cc(C(=O)NCCc4ccccc4)ccc32)c1,78% (inactive)
15,c1ccc(CN2CCN(c3ncnc4c3cnn4-c3ccccc3)CC2)cc1,69% (inactive)
16,Cc1cccc(Cn2c(C)c(C)c3cc(C(=O)NCc4ccco4)ccc32)c1,94% (inactive)
17,CCc1ccc(NCc2cc3ccc(OC)cc3n(CC(=O)Nc3ccccc3C)c2=O)cc1,83% (inactive)
18,Cc1ccc(-n2nc3c(N4CCC(C(=O)N5CCCCC5)CC4)nnc(C)c3c2C)cc1,85% (inactive)
19,Cc1ccc(C(=O)CSc2nc(-c3ccccc3)nc3c2CCCC3)c(C)c1,47% (inactive)

row,SMILES,survival
1,COc1ccc(/C=C/C(=O)Nc2nc3n(n2)C(c2ccccc2)C=C(c2ccccc2)N3)cc1 (stereo unspecified),70% (inactive)
2,CCCOC(=O)c1c(-c2ccccc2)c(-c2ccccc2)nn(C)c1=O,60% (inactive)
3,CCc1ccc(NC(=O)CC2C(=O)N(c3ccc(OC)cc3)C(=O)N2Cc2ccc(OC)cc2)cc1 (stereo unspecified),100% (inactive)
4,COc1cccc(OCc2cc(=O)n3c(-c4ccccc4)csc3n2)c1,74% (inactive)
5,Nc1ncnc2sc3c(c12)CCCC3,57% (inactive)
6,O=C(CSc1ccccn1)Nc1cccc(F)c1,85% (inactive)
7,CCc1ccccc1NC(=O)c1nn(-c2ccc(C)cc2)c(=O)c2c1c1ccccc1n2C,140% (inactive)
8,COc1ccc(N2CCN(c3oc(/C=C/c4cc(OC)c(OC)c(OC)c4)nc3C#N)CC2)cc1,49% (active)
9,Cc1ccc(S(=O)(=O)CCSc2nc(C)cc(C)c2C#N)cc1,53% (inactive)
10,COc1ccc(Br)cc1CNC(=O)CSc1n[nH]c(-c2ccccc2)n1,73% (inactive)
11,CCOc1ccc(CNC(=O)c2cc3c(s2)-c2ccccc2OC3)cc1,71% (inactive)
12,CCc1cccc(C)c1NC(=O)C1CCN(c2nnc(C)c3c(C)n(-c4ccccc4)nc23)CC1,77% (inactive)
13,CCC(C)(C)C(=O)Nc1ccc(Cl)cc1,93% (inactive)
14,CCNc1nc2c(c(=O)n(C)c(=O)n2C)n1CC(O)COc1ccccc1 (stereo unspecified),61% (inactive)
15,CCc1ccc(Nc2nc3ccccc3nc2NS(=O)(=O)c2ccccc2)cc1,28% (active)
16,Cc1ccc(NC(=O)CSc2nc3nc(C)c(Cc4ccccc4)c(C)n3n2)cc1,60% (inactive)
17,O=S(=O)(NCc1ccc(F)cc1)c1ccc2[nH]c3c(c2c1)CCCC3,-1% (active)
18,CC(C)Oc1ccc(C(=O)N(Cc2ccc(N(C)C)cc2)Cc2ccco2)cc1,59% (inactive)

# From PubChem BioAssay AID463173 (ICCB-Longwood Screening Facility, Harvard Medical School, 2010)
